High-throughput results deposited in PubChem by National Center for Advancing Translational Sciences (NCATS).
This is a sample that favours compounds with a hit; in the whole collection about 9.2% have one here.
HttQ103 aggreg: reduces HttQ103-GFP aggregates in PC12 cells | PC12 HttQ103-GFP aggregates, Acumen cytometry, 40 h | Potency, µM (titrated, usually from 46.1 µM), inactives show at the top dose activity change, negative = inhibition, most hits filed as inhibitors | 1.1% of 220,000 active | AID 1688; active = well fitted curve in the direction sought with a large enough effect; inconclusive = small, poorly fitted or top-dose-only effect, or another doubt; inactive = no such curve, though single readings can be large; an effect the other way counts as inactive or inconclusive; note: % is set by controls: 0 for no effect and ±100 for the full control effect; nearly all actives have a fitted effect of over 60% in size
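Compounds (qHTS titration) were added to PC12 cells expressing an ecdysone-driven HTT exon 1 Q103–GFP fusion after induction with 100 nM tebufenozide. Aggregate formation was measured as GFP objects in cell lysates.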
Lamin A splicing: LMNA splicing modulation; AID 1487; HeLa LMNA splicing GFP/RFP minigene ratio, 48 h; 0.01% of 200,000 active; Potency, µM (series often up to 46.1 µM), inactives show at the highest dose ratio change, negative = inhibition, actives largely listed as inhibitors; active = well fitted inhibition curve with a large enough effect in the signal ratio, with a control signal flat, not every such curve was filed as active; inconclusive = small, poorly fitted or top-dose-only effect, or effect the other way, or a change in a side signal; the % refers to the signal ratio; note: % is set by controls: 0 for no effect and ±100 for the full control effect
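Read-out is the ratio of GFP to DsRed2 object intensity, acquired by 488 nm laser-scanning cytometry on HeLa lamin A-EGFP minigene reporter cells. Compound incubation 48 hrs at 37 °C in Opti-MEM with 2% FBS; DMSO 0.5% final.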
HPGD inh: blocks human HPGD enzyme activity; purified HPGD, NADH fluorescence kinetic, PGE2 substrate; Potency, µM, for the others: at the highest dose activity change, negative = inhibition, usual class: inhibitors; 4.3% of 150,000 active; note: % is set by controls: 0 for no effect and ±100 for the full control effect
Target sequence (P15428 whole entry, looked up): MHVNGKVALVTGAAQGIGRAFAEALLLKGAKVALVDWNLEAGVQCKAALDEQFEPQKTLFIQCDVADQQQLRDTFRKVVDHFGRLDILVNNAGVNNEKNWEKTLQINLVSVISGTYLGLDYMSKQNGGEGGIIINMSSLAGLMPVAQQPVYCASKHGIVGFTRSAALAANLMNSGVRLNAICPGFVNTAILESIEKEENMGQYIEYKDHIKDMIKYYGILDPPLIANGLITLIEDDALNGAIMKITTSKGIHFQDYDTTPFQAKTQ
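20 nM HPGD preincubated 15 min at room temperature with compound in 50 mM Tris-HCl pH 8, 0.01% Tween 20. Started with 1 mM NAD+ and 30 uM prostaglandin E2; NADH fluorescence (360/450 nm) read 5 times over 30-s intervals, last minus first.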
ALDH1A1 block: blocks purified human ALDH1A1 activity; Purified ALDH1A1, NADH fluorescence, propionaldehyde substrate; Potency, µM (doses to about 75.3 µM), without a hit: top-dose activity, negative = inhibition, actives largely listed as inhibitors; 7.3% of 220,000 active; AID 1030;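 note: plate controls were no enzyme wells and a reference inhibitor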
Target sequence (P00352 whole entry, looked up): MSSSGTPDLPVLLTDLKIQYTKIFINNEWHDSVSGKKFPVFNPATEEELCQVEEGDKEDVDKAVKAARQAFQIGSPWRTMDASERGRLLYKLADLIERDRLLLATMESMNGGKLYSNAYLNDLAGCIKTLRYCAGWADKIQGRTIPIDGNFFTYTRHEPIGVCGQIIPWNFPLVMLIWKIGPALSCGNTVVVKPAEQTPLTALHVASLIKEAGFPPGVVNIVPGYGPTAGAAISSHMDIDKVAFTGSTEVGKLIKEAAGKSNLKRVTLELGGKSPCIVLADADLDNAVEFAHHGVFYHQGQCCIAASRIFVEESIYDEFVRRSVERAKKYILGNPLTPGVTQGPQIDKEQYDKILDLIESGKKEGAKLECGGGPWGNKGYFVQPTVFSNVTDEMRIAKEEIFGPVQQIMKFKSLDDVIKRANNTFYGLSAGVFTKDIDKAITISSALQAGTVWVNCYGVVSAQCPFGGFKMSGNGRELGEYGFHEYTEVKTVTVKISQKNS
JMJD2E inh: blocks human JMJD2E demethylase activity; B2RXH2; JMJD2E catalytic domain, FDH-coupled NADH fluorescence (FDH is formaldehyde dehydrogenase); Potency, µM (series often up to 57.1 µM), for the others: top-dose activity change, negative = inhibition, usual class: inhibitors; 1.6% of 230,000 active; AID 2147;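 note: 0% = wells with enzyme and -100% = buffer wells without enzyme; nearly all actives have a fitted effect of over 50% in size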
HTT ATP protect: cytoprotection in Huntington HTT-Q103 PC12 cell model | PC12 HTT-Q103 induced, cytoprotection, ATP luminescence, 40 h | Potency, µM (titrated, usually from 56.4 µM), for inactives: cytoprotection (ATP increase), actives largely listed as activators | 0.14% of 230,000 active | AID 1471; active = well fitted curve in the direction sought with a large enough effect; inconclusive = small, poorly fitted or top-dose-only effect, or another doubt; inactive = no such curve, though single readings can be large; an effect the other way counts as inactive or inconclusive; note: % of control where 0% means no effect; nearly all actives have a fitted effect of over 45% in size
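Compounds were screened for protection of PC12 cells against cell death after tebufenozide induction (100 nM final) of mutant Huntingtin exon 1 (Q103) fused to GFP.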
* hit, by the source's call; ? = inconclusive; / = no result shown; [ ] = remark or other dose. Unless noted, calls come from the whole dose curve; as a rule, active = well fitted inhibition curve with a large enough effect (not every such curve was filed as active); inconclusive = small, poorly fitted or top-dose-only effect, or another doubt; inactive = no such curve, though single readings can be large or run the other way. Potency is the fitted concentration of half-maximal effect.

SMILES | HttQ103 aggreg | Lamin A splicing | HPGD inh | ALDH1A1 block | JMJD2E inh | HTT ATP protect
COc1cc(/C=N/NS(=O)(=O)c2ccc(C)c([N+](=O)[O-])c2)ccc1O | 27% | -4%[46 µM] | / | 13µM* | -4% | 7%
CCSc1nnc(NC(=O)CSc2nc3c(c(=O)n2CC)SC(C)C3)s1 (configuration not stated) | 13µM* | 0% | -9% | -7% | -9% | -24%
CC(=O)c1ccc(NC(=O)CSc2nc(=O)n(Cc3ccccn3)c3c2CCC3)cc1 | / | -8%[46 µM] | / | / | / | /
COc1ccc2sc(N3C(=O)C4CC=C(C)CC4C3=O)nc2c1 (configuration not stated) | -21% | -9% | -13% | 13µM* | 2% | 20%[10 µM]
Cc1ccc(C(c2nnnn2Cc2cccs2)N2CCN(C(=O)c3ccco3)CC2)cc1 (configuration not stated) | 26% | -8% | 10% | 4.5µM* | -1% | 24%[10 µM]
O=C(CSc1n[nH]c(-c2cccs2)n1)NCc1ccc2c(c1)OCO2 | 4% | 16% | 13µM* | 1% | -3% | -28%
CCN(CC)C(=O)CSc1nc2ccccc2c(=O)[nH]1 | 27% | -17% | 8.9µM* | ? | -16% | -12%
CCOc1cc(OCC)cc(C(=O)NC(=S)Nc2cccc(C(F)(F)F)c2)c1 | 13% | 6% | -27% | 3.5µM* | -2% | 4%
COc1ccc([C@@H]2OC[C@]3(COC(C)=O)[C@H](C)C=C(C)[C@@H]2[C@H]3C)cc1 | / | / | / | / | / | 2%
Cc1c(-c2nnc(SCC(=O)Nc3ccc(Br)cc3)o2)nnn1-c1ccc(F)cc1 | / | -1%[46 µM] | / | / | / | /
COc1ccccc1C1C2=C(N=c3s/c(=C/c4cccc(OCC(=O)O)c4)c(=O)n31)c1ccccc1CC2 (configuration not stated) | ? | ? | 28µM* | ? | -5% | 8%[10 µM]
CC(=O)N(Cc1cc(=O)[nH]c2ccccc12)c1cccc(C)c1 | 18% | 4% | ? | 20µM* | ? | 4%
O=C(COC(=O)c1ccco1)Nc1ccc2c(c1)OCCO2 | 14%[9.22 µM] | ? | -13% | -9% | 0% | -13%
COc1ccccc1CCNC(=O)C(=O)NCC(c1cccs1)S(=O)(=O)c1cccs1 (configuration not stated) | / | -20%[46 µM] | / | / | / | /
COc1ccc2ccccc2c1C(=O)/C=C\c1ccoc1 | ? | ? | ? | 20µM* | 25µM* | /
NCCO/C=C/[C@H](N)C(=O)O | 38% | ? | / | / | / | -16%
Cc1ccc([N+](=O)[O-])cc1NC(=O)c1ccc(C(C)(C)C)cc1 | ? | 14% | 16µM* | -9% | -1% | -31%
CC(C)C(OC(=O)c1ccco1)C(=O)NC1CCCCC1 (configuration not stated) | 15% | 12% | -3% | 9% | -1% | 16%[10 µM]
Cn1sc(NC(=O)c2ccccc2Cl)nc1=O | 28% | 8% | 14µM* | 11µM* | -4% | -28%
O=C(O/N=C1\C(=O)N(c2ccccc2)c2ccccc21)C1CC1 | -8% | ? | / | -4% | -1% | -3%[10 µM]
O=C(CC1NCCNC1=O)Nc1cccc([N+](=O)[O-])c1 (configuration not stated) | 14% | ? | / | ? | -14% | -15%[10 µM]
COc1cccc(-c2cncnc2NCc2cccc(C)c2)c1 | / | ? | / | ? | / | -98%
COc1ccccc1CN(Cc1cc2cc(C)ccc2[nH]c1=O)Cc1nnnn1CC1CCCO1 (configuration not stated) | -16% | 1% | -14% | ? | ? | -24%
Cc1nc(C)c(Oc2cccc(C(F)(F)F)c2)c(=O)[nH]1 | -7%[9.22 µM] | / | / | -8% | 3% | -6%[10 µM]
CCC(=O)c1ccc2c(c1)N(CCCN1CCN(CCO)CC1)c1ccccc1S2 | -41% | / | / | / | / | -96%
SMILES | HttQ103 aggreg | Lamin A splicing | HPGD inh | ALDH1A1 block | JMJD2E inh | HTT ATP protect
Clc1ccc(/C(Cc2nc3ccccc3[nH]2)=N\Nc2ccccc2)cc1 | -25%[9.22 µM] | / | / | 4.5µM* | 22µM* | -48%[10 µM]
COc1ccc(NC(=S)Nc2cc(-c3ccccc3)[nH]n2)cc1Cl | 3% | ? | -29% | 10µM* | -12% | 4%[10 µM]
O=C(COC(=O)c1cc(-c2cccc(Br)c2)nc2ccccc12)NCC1CCCO1 (configuration not stated) | 1% | / | / | ? | ? | -76%
Cc1ccc(C(=O)NC(=S)Nc2ccccc2N2CCCC2)cc1[N+](=O)[O-] | 5% | ? | -12% | 20µM* | 12% | -20%[10 µM]
Cc1noc(C)c1COC(=O)c1cnc(Cl)c(Cl)c1 | -28% | 11%[46 µM] | / | 0.56µM* | 9% | -6%
OC[C@@H]1O[C@@H](n2cnc3c(N[C@@H]4C[C@@H]5CC[C@H]4C5)ncnc32)[C@@H](O)[C@H]1O | / | / | / | / | / | -16%[1.9 µM]
COC(=O)c1c(NC(=S)Nc2ccc(C(=O)N3CCOCC3)cc2)sc2c1CCC2 | 9% | / | / | 3.5µM* | -21% | /
O=C(O)CSc1n[nH]c(=O)[nH]c1=O | / | / | -4% | -2%[13.5 µM] | / | -11%[10 µM]
Cc1cc(=O)n(Cc2c(F)cccc2Cl)c2c1c(C)nn2-c1cccc(F)c1 | / | -6%[46 µM] | / | / | / | /
COc1ccc(-c2nc3c(c4c2C[C@H](c2ccccc2)OC4)CN(C(=O)Nc2cccc(C#N)c2)CC3)c(C)c1 | / | ? | -1% | ? | 0%[11.4 µM] | -5%[10 µM]
Cc1ccc(SCc2[nH]nc3c2C2(C(=O)Nc4ccc(F)cc42)C(C#N)=C(N)O3)cc1 (configuration not stated) | 33% | ? | 1% | 2.2µM* | 7% | 3%
COc1ccc(CCNc2ncnc3c2oc2ccccc23)cc1OC | 2µM* | -11% | -5% | -11% | -6% | -44%
CCOc1cccc(C(=O)NC2CCCCC2)c1 | -16% | -16% | 28µM* | 1% | 3% | -11%
CN(C)/C=C1/C(=O)N(c2ccc([N+](=O)[O-])cc2)N=C1c1ccccc1 | -13% | ? | -15% | 16µM* | ? | 9%[10 µM]
COc1ccc(/C=C2/SC(=S)N(n3c(C)ccc3C)C2=O)cc1 | -5%[9.22 µM] | 17% | -26% | 6.3µM* | 3% | 27%
CC(C)(C)C1CCC(=NNC(=O)CN(c2ccccc2)S(=O)(=O)c2ccccc2[N+](=O)[O-])CC1 (configuration not stated) | -8% | -7% | -20% | 10µM* | 5% | /
NC1=NC(=O)/C(=C\c2cccnc2)S1 | 8.9µM* | ? | / | -5% | -1% | -20%
O=C(CNC(=S)NC(=O)c1ccc(Cl)cc1)c1ccccc1 | 18% | 13% | -5% | 8.9µM* | 6% | /
CC(C)OC(=O)CSc1nnc(-c2cccnc2)n1N | 19% | -6% | -12% | 9% | 7% | 7%[0.074 µM]
CCCc1cnc2c(c1SCC(=O)Nc1ccc(C)c(Cl)c1)c(=O)n(C)c(=O)n2C | / | -8%[46 µM] | / | / | / | /
C=CCN1CCc2c(cc(O)c(O)c2Cl)[C@H](c2ccccc2)C1 | / | / | / | / | / | -3%[1.9 µM]
CCN(CC)S(=O)(=O)c1ccc(OC(C)C)c(NC(=O)c2c3c(nc4ccccc24)CCN(Cc2ccccc2)C3)c1 | -8% | -4% | -8% | ? | -9% | -5%[10 µM]
CC1(/[N+]([O-])=C\c2ccccc2F)CCCCC1=O (configuration not stated) | -4%[9.22 µM] | / | / | / | 1% | 6%[10 µM]
COc1ccc(C(CNC(=O)c2ccc(S(=O)(=O)N(C)C)cc2)N2CCCCC2)cc1 (configuration not stated) | -1%[9.22 µM] | -4%[46 µM] | / | 10µM* | 2% | 18%[10 µM]
